Laboratory results as given in PubChem BioAssay (NCATS).
Records with an inconclusive call do not appear. Where a call stands in place of a potency, no number is given. The source made the active and inactive calls. The call rests on the fitted dose curve; in most records, active means well fitted curve in the direction sought with a large enough effect; inconclusive means small, poorly fitted or top-dose-only effect, or another doubt; inactive means no such curve, though single readings can be large; an effect the other way counts as inactive or inconclusive.

What was measured:
[1] = target: Aldehyde dehydrogenase, mitochondrial (Homo sapiens) (UniProt P05091); assay: qHTS for Inhibitors of the Aldehyde Dehydrogenase Family (ALDH2) Primary screen (AID 2061308); details: ALDH2 enzyme inhibition qHTS, 1536-well; series mostly up to 56 µM; further: nearly all actives have a fitted effect of over 55% in size
[2] = target: Retinaldehyde dehydrogenase 3 (Homo sapiens) (UniProt P47895); assay: qHTS for Inhibitors of the Aldehyde Dehydrogenase Family (ALDH1A3) Primary screen (AID 2061315); details: ALDH inhibition qHTS; series mostly up to 56 µM
[3] = target: Aldehyde dehydrogenase 1A1 (Homo sapiens) (UniProt P00352); assay: qHTS for Inhibitors of the Aldehyde Dehydrogenase Family (ALDH1A1) Confirmatory screens (AID 2061316); details: ALDH inhibition qHTS; series mostly up to 47.3 µM; further: potency means the concentration at half of the fitted maximal effect; nearly all actives have a fitted effect of over 65% in size

| SMILES | Potency [1] | Potency [2] | Potency [3] |
| --- | --- | --- | --- |
| O=C(O)c1ccc(S(=O)(=O)N[C@H](Cc2c[nH]c3ccccc23)C(=O)O)cc1 | inactive | inactive | – |
| CC1(C)CC[C@]2(C(=O)O)CC[C@]3(C)C(=CCC4[C@@]5(C)C[C@@H](O)[C@H](O)[C@@](C)(CO)C5CC[C@]43C)C2C1 (stereo partly drawn) | inactive | inactive | – |
| COC(=O)c1ccccc1-c1ccc(/C=c2\sc3nc4cc(Br)cnc4n3c2=O)o1 | inactive | inactive | 11.3 µM (active) |
| O=C(OCC#CCSc1nnc(-c2cccc3ccccc23)o1)c1ccc(F)cc1F | inactive | inactive | – |
| CN(C(=O)Nc1ccc2ccccc2c1)c1nnc(-c2ccncc2)s1 | inactive | inactive | – |
| COCCN(CCOC)c1nc(C)nc2c1nc(-c1ccccc1)n2CCCN(C)C | inactive | inactive | – |
| O=C1Nc2cccc(Cl)c2/C1=C\c1cc(Cl)c(O)c(Cl)c1 | inactive | inactive | – |
| O=c1c2ccccc2nc2sc(Nc3ccc4c(c3)OCO4)nn12 | inactive | inactive | 5.04 µM (active) |
| O=C(Nc1cccc(C(=O)O)c1)Nc1nnc(-c2ccncc2)s1 | inactive | inactive | – |
| CC(C)CC(OC(=O)CNC(=O)c1ccccc1)C(=O)Nc1cc(C(F)(F)F)ccc1Cl (stereo not drawn) | inactive | inactive | – |
| CC(=O)c1ccc(N2CCN(S(=O)(=O)c3ccc4c(c3)oc(=O)n4C)CC2)cc1 | inactive | inactive | – |
| O=C(Nc1ccc(Cl)c([N+](=O)[O-])c1)Nc1cccc(-c2ccncc2)n1 | inactive | inactive | – |
| Cc1cc(C)nc(NC(=S)N2CCN(c3cc(Cl)cc(Cl)n3)CC2)c1 | inactive | inactive | 3.57 µM (active) |
| Cc1cc2c(s1)c1cnn(Cc3c(F)c(F)c(C(F)(F)F)c(F)c3F)c(=O)c1n2C | inactive | inactive | – |
| COc1ccc(NC(=O)c2[nH]c(C)c(C(C)=O)c2C)cc1S(=O)(=O)Nc1ccc(C#N)cc1 | inactive | inactive | 11.3 µM (active) |
| COc1ccc(CN(Cc2ccccc2)S(=O)(=O)c2ccccc2)cc1COc1ccc(NC(C)=O)cc1 | inactive | inactive | – |
| Cc1noc(C)c1-c1ccc2ncnc(NCc3ccc(-c4ccccc4)cc3)c2c1 | inactive | inactive | – |

| SMILES | Potency [1] | Potency [2] | Potency [3] |
| --- | --- | --- | --- |
| CC(C)CC(=O)O[C@@H]1OC=C(CO[C@@H]2O[C@H](CO[C@@H]3O[C@H](CO)[C@@H](O)[C@H](O)[C@H]3O)[C@@H](O)[C@H](O)[C@H]2O)[C@H]2C[C@H](O)[C@@H](CO)[C@@H]12 | inactive | inactive | – |
| O=C(OCC#CCSc1nnc(-c2cccc3ccccc23)o1)c1ccc(F)c(F)c1 | inactive | inactive | – |
| O=[S+]([O-])(Nc1cnc2ccccc2c1)c1ccc(NCc2ccc(Cl)cc2O)cc1 | inactive | inactive | – |
| Cc1noc(C)c1-c1ccc2ncnc(NCc3ccc(F)c(F)c3)c2c1 | inactive | inactive | – |
| O=C(NCc1nnc(-c2cc3ccccc3[nH]2)o1)c1ccccc1 | inactive | inactive | – |
| O=C(OCC#CCSc1nnc(-c2cccc3ccccc23)o1)c1cccc(F)c1 | inactive | inactive | – |
| Cc1ccc2nc3sc(C(=O)N4CCC(C(N)=O)CC4)cc3cc2c1 | inactive | inactive | – |
| COc1cccc(-c2ccc3ncnc(NCc4cccs4)c3c2)c1 | inactive | inactive | – |
| COc1ccc(C2=Nn3c(nnc3-c3ccccc3OC)SC2)cc1OC | inactive | inactive | – |
| CCCn1c(-c2ccc(F)cc2)nc2c(NC3CCN(Cc4ccccc4)C3)nc(C)nc21 (stereo not drawn) | inactive | inactive | – |
| Cc1ccc(N[S+](=O)([O-])c2cc3c(cc2NC2CC2)NC(=O)CC3)cc1C | inactive | inactive | 28.3 µM (active) |
| O=c1c2ccccc2nc2sc(Nc3ccc4c(c3)CNC4)nn12 | inactive | inactive | – |
| O=C(CNC(=O)c1ccccc1Cl)OC(C(=O)Nc1cc(C(F)(F)F)ccc1Cl)c1ccccc1 (stereo not drawn) | inactive | inactive | – |
| C#CCOc1cc(C2=Nn3c(nnc3-c3cccc(OCC(C)=O)c3)SC2)ccc1OC | inactive | inactive | – |
| CC(C)(C)OC(=O)N[C@@H](Cc1ccc(OS(=O)(=O)c2cccc3cnccc23)cc1)C(=O)N1CCCN(C(=O)OC(C)(C)C)CC1 | inactive | inactive | – |
| CCN(CC)CCCCn1c(-c2ccccc2)nc2c(N(CCOC)CCOC)nc(C)nc21 | inactive | inactive | – |
| CONC(=O)C[C@@H](C#N)NC(=O)[C@@H]1CCCN1C(=O)[C@@H](NC(=O)c1ccc(N)c(Cl)c1)C(C)(C)C | inactive | inactive | – |
